An excerpt weighted towards active compounds, which were near 11% of everything screened.
BAZ2B inh = inhibitors of human BAZ2B bromodomain | actives 4.4% (n = 360,000) | AID 504333 | AlphaScreen BAZ2B-H3K14Ac peptide displacement | Potency, µM (titrated, usually from 114 µM), without a hit: top-dose activity change, negative = inhibition, usual class: inhibitors | Q9UIF8; also: % is scaled to controls: 0 for no effect and ±100 for the full control effect; nearly all actives have a fitted effect of over 60% in size
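AlphaScreen displacement of biotin-H3(5-23)K14Ac peptide (50 nM final) from BAZ2B (50 nM final) in PBS pH 7.4, 0.01% Tween-20; complex preformed 30 min RT, then compounds (top 110 uM) 30 min RT, beads 20 min dark.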
HP1b binding inh = inhibitors of HP1-beta chromodomain binding to methylated histone tails. AID 540317. P83916. actives 0.56% (n = 390,000). Potency, µM (highest dose often 114 µM), for inactives: at the top dose activity change, negative = inhibition, usual class: inhibitors. AlphaScreen HP1-beta / biotin-H3K9me3 peptide binding; also: nearly all actives have a fitted effect of over 70% in size
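HP1-beta protein (50 nM final) preincubated 30 min at room temperature with biotinylated H3(1-18)K9me3 peptide (50 nM) in PBS pH 7.4, 0.01% Tween-20, then compound added for 30 min. AlphaScreen streptavidin donor/nickel chelate acceptor beads (10 ug/mL final), 30 min dark, luminescence read.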
JMJD2A Tudor = blocks the human JMJD2A Tudor domain; actives 4.4% (n = 390,000); O75164; Potency, µM (highest dose often 114 µM), for inactives: top-dose activity change, negative = inhibition, most hits filed as inhibitors; AlphaScreen JMJD2A-Tudor / H3K4me3 peptide binding; also: % is scaled to controls: 0 for no effect and ±100 for the full control effect; nearly all actives have a fitted effect of over 50% in size
Target sequence (O75164 whole entry, looked up, the tested form may be a part): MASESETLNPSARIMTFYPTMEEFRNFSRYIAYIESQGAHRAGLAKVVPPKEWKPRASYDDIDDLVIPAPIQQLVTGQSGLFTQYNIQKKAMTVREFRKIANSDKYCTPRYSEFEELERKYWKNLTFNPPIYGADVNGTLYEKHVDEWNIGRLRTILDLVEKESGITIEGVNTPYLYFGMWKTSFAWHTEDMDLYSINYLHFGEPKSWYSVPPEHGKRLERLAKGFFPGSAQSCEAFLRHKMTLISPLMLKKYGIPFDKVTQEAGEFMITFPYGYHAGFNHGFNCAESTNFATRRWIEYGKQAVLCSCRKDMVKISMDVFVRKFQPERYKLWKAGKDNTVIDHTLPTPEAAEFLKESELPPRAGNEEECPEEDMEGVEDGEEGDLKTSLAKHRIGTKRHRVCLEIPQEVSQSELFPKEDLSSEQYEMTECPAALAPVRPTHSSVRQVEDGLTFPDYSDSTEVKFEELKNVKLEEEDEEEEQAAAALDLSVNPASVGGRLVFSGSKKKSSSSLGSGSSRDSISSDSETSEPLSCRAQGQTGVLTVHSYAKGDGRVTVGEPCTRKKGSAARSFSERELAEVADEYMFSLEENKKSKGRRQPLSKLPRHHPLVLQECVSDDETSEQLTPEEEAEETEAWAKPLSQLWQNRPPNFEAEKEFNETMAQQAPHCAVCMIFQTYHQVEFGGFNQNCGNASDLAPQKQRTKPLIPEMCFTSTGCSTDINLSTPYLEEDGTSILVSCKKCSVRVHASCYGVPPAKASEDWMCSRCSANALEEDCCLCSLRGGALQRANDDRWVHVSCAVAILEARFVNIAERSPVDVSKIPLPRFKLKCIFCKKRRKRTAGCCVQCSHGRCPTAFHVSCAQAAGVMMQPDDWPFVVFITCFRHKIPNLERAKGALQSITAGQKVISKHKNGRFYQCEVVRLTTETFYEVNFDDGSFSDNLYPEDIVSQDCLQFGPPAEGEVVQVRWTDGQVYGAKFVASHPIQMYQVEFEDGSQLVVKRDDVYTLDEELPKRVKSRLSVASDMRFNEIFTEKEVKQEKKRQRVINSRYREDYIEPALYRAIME
L3MBTL1 inh = L3MBTL1 (human) inhibition | AlphaScreen L3MBTL1–H3K9me1 peptide binding | Potency, µM (doses to about 57.1 µM), inactives show top-dose activity, negative = inhibition, usual class: inhibitors | actives 0.66% (n = 230,000); also: % is scaled to controls: 0 for no effect and ±100 for the full control effect; nearly all actives have a fitted effect of over 60% in size
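Read-out is AlphaScreen signal from streptavidin donor and nickel chelate acceptor beads (10 ug/mL final each) bridging L3MBTL1 (50 nM) and biotinylated K9-monomethylated H3(1-15) peptide (75 nM), after 30 min compound exposure at room temperature.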
G9a block = inhibitors of human histone lysine methyltransferase G9a; Q96KQ7; G9a H3K9 monomethylation, AlphaScreen, 2 h; Potency, µM (highest dose often 102 µM), without a hit: at the highest dose activity, negative = inhibition, actives largely listed as inhibitors; actives 8.8% (n = 350,000); also: % is scaled to controls: 0 for no effect and ±100 for the full control effect; nearly all actives have a fitted effect of over 75% in size
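AlphaScreen read-out: biotin-H3K9 peptide (500 nM) methylation by 20 nM enzyme with 20 uM SAM, 2 h at room temperature after 15 min compound preincubation; anti-monomethyl H3K9 antibody plus donor/acceptor beads, 10 min dark.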
Numbers without * were called inactive; ? = inconclusive; . = no result given; [ ] = another dose, or the depositor's remark. Calls follow the shape of the dose curve; as a rule, active = well fitted inhibition curve with a large enough effect; inconclusive = small, poorly fitted or top-dose-only effect; inactive = no such curve, though single readings can be large or run the other way. Potency is read from the fitted curve at half-maximal effect.

SMILES | BAZ2B inh | HP1b binding inh | JMJD2A Tudor | L3MBTL1 inh | G9a block
CC(=O)N1CCc2c(sc(NC(=O)c3cccc(N4C(=O)CCC4=O)c3)c2C(N)=O)C1 | -27% | 26% | 0% | . | 45µM*
CN(C=[N+](C)C)c1cccc2c1C(=O)c1ccccc1C2=O | 18µM* | 16µM* | 45µM* | ? | ?
Cc1cc(C(=O)CSc2nnnn2-c2ccccc2)c(C)n1CCc1ccccc1 | 6% | 18% | -17% | . | 4%
CCCCC(=O)NCCc1c(Cc2ccccc2)[nH]c2ccccc12 | . | . | . | . | 13µM*
CC(=O)c1c(C)[nH]c(C(=O)OCC(=O)c2ccc(C)s2)c1C | 56µM* | 11% | -15% | -3% | -3%[2.33 µM]
COn1cnnc1-c1ccccc1 | 7% | 27% | -7% | -6% | 13µM*
Cc1sc2ccccc2[n+]1CCC(C)S(=O)(=O)[O-] (stereo unspecified) | -10% | 63% | -17% | -1% | 3%[59 µM]
Cc1nc(-c2ccccc2)sc1CCNC(=O)C(=O)Nc1ccc2c(c1)OCO2 | -1% | 24%[57 µM] | 3% | . | 2%[59 µM]
Cc1cc(C)nc(NS(=O)(=O)c2ccc(NC(=O)CSc3nc(-c4ccccc4)c(C#N)c(=O)[nH]3)cc2)n1 | . | 26% | -6% | . | 79µM*
CC(=O)c1ccc(OCC(=O)NC(=O)NC2CCCCC2)cc1 | -15% | 28% | 1% | . | 26%
COC(=O)c1c(NC(=O)CSc2nnc(-c3ccco3)n2C)sc(C)c1C | -9% | ? | 79µM* | -5% | -13%[59 µM]
COc1ccc(/C=N/NC(=O)CNC(=O)c2cccs2)cc1 | 6% | 27% | -8% | 4% | 19%[59 µM]
O=C(NCCN1CCOCC1)C1(C(F)(F)F)CC(CCCO)CCCO1 (stereo unspecified) | . | 10% | -6% | . | .
CCc1nn2c(=O)cc(COC(=O)c3ccccc3NC(=O)c3ccc(C(C)(C)C)cc3)nc2s1 | -2% | 31% | -5% | . | 10%[59 µM]
O=C(c1ccc(CSc2nc3ccncc3[nH]2)cc1)N1CCCCC1 | 79µM* | ? | 20µM* | 5% | 25µM*
Cc1cc(Cl)cc2sc(=S)[nH]c12 | . | -11%[57 µM] | -18% | . | .
CCCCN(CC)C(=O)CSc1c2c(nc3ccc(Cl)cc13)CCCC2 | . | 41% | 11% | . | -2%[59 µM]
CCn1c(CN2CCOCC2)nc2cc(NC(=O)c3ccc([N+](=O)[O-])cc3)ccc21 | -2% | 32% | -13% | . | -19%[59 µM]
COc1cccc(-c2nccc(NCCc3c[nH]c4ccc(OC)cc34)n2)c1 | . | . | . | . | -2%[0.501 µM]
O=C(NCc1n[nH]c(=S)n1-c1ccccc1)c1ccc(S(=O)(=O)N2CCCCC2)cc1 | 9% | 22% | ? | . | 8.9µM*
CCCCc1nn2c(=O)cc(COC(=O)c3ccccc3NC(=O)c3cccs3)nc2s1 | 4% | 46% | -3% | . | 30%[59 µM]
CCOC(=O)c1ccc(/[N+]([O-])=C/c2ccccc2)cc1 | ? | ? | 32µM* | -1% | -15%[0.501 µM]
COc1cccc(-c2cn3c(n2)sc2cc(C(=O)NC4CCCCCC4)ccc23)c1 | ? | 18% | -10% | . | -6%[59 µM]
CC1CCCCN1S(=O)(=O)c1ccc(C(=O)Nc2nnc(C3=COCCO3)o2)cc1 (stereo unspecified) | 89µM* | 23% | -28% | . | 2%
NCCNc1ccc(C(=O)N2c3ccccc3Sc3ccccc32)cc1[N+](=O)[O-] | 40µM* | -29% | ? | -6% | ?
CC(=O)[C@@H]1CC[C@@H]2[C@@H]3C[C@H](C)C4=CC(=O)CC[C@@]4(C)[C@H]3[C@H](O)C[C@]21C | . | . | . | . | 25%[21.5 µM]
Cc1c(C(=O)N2CCCCCC2)c(S(=O)(=O)N(Cc2ccccc2)C(C)(C)C)c(C)n1C | ? | 25% | -29% | . | 10%[59 µM]
O=C(CSc1nnnn1-c1ccccc1)N1CCCc2ccccc21 | -1% | 31% | 3% | . | 10%
COc1cc([N+](=O)[O-])cc(/C=N/NC(=O)Cn2cncn2)c1O | 32µM* | 22% | 25µM* | ? | ?
Cc1c(Cl)cccc1NC(=O)CC(c1ccc(F)cc1)N1Cc2ccccc2C1=O (stereo unspecified) | -32% | 16% | 3% | . | ?

High-throughput results from PubChem BioAssay.
